Experimental data published in PubChem BioAssay (NCATS).
Results filed as inconclusive are left out. A call without a number means that no potency is given here. The source made the active and inactive calls. Unless noted, calls come from the whole dose curve; as a rule, active = well fitted curve in the direction sought with a large enough effect; inconclusive = small, poorly fitted or top-dose-only effect, or another doubt; inactive = no such curve, though single readings can be large; an effect the other way counts as inactive or inconclusive.

Legend:
[1] = High-throughput drug toxicity screening in the BPDCN cell line Cal-1 (AID 1224825; call rule not given here); details: Cal-1 BPDCN cell viability, qHTS; at 45.8 µM (top of the series) unless noted
In short: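 500 Cal-1 cells/well, RPMI + glutamine + 10% FBS (phenol red-free); cpd added by pin tool; 48 h, 37C, 5% CO2; CTG 15 min RT, lumi read. Normalised: DMSO 100%, bortezomib 9.2 uM 0%.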

[2] = qHTS assay for measurement of the activity of small molecule inhibitors on Zika virus induced Caspase-3 activity in human iPSC derived neural progenitor cells (hNPCs) (AID 1224857); note: nearly all actives have a fitted effect of over 65% in size
In short: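 Percent inhibition of virus-induced caspase-3/7 luminescence (Caspase-Glo), scaled between uninfected cells and Zika-infected cells. hNPCs received compound 1 hr before ZIKV at 2 FFU/cell, with 6 hours infection at 37 C.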

[3] = qHTS assay for measurement of the activity of small molecule inhibitors on Zika virus induced Caspase-3 activity in human astrocytoma cells (AID 1224859)
In short: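 Luminescent caspase-3/7 read-out (30 min reagent, room temperature) in human SNB-19 cells infected 6 h with ZIKV (2 FFU/cell) after 1 h compound pre-incubation; Data were normalised to uninfected and infected wells.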

[4] = qHTS Screen of the MIPE 4.0 Collection Against Ewings Sarcoma (RDES) (AID 1259252); note: nearly all actives have a fitted effect of over 35% in size; note: potency is the fitted concentration of half-maximal effect
In short: (§1)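 Cells plated in serum-containing RPMI (5% FBS) and treated with compound dilutions for 48 h. Readout luminescent viability; normalization relied on vehicle (no inhibition) and media-only columns (full inhibition).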

[5] = qHTS Screen of the MIPE 4.0 Collection Against Ewings Sarcoma (TC71) (AID 1259253); note: nearly all actives have a fitted effect of over 40% in size; note: potency is the fitted concentration of half-maximal effect
In short: as §1

[6] = qHTS Screen of the MIPE 4.0 Collection Against Ewings Sarcoma (EW8) (AID 1259255); note: nearly all actives have a fitted effect of over 35% in size; note: potency is the fitted concentration of half-maximal effect
In short: as §1

[7] = P-glycoprotein substrates identified in KB-3-1 adenocarcinoma cell line, qHTS therapeutic library screen (AID 1346986); note: nearly all actives have a fitted effect of over 60% in size
In short: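 Cells seeded 500/well in DMEM/10% FCS; compounds pinned in dose-response; 72 h incubation; CellTiter-Glo added, 5 min, luminescence. KB-8-5-11 run ±tariquidar to test reversal of P-gp resistance.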

[8] = P-glycoprotein substrates identified in KB-8-5-11 adenocarcinoma cell line, qHTS therapeutic library screen (AID 1346987); note: nearly all actives have a fitted effect of over 65% in size
In short: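 Steps: plate 500 KB-8-5-11 cells/well in DMEM + 10% FCS (colchicine removed); pin compounds in dose-response; incubate 72 h, 37 degree C, 5% CO2; add CellTiter-Glo, 5 min; read luminescence.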

[9] = Natriuretic polypeptide receptor (hNpr1) antagonism - Pilot counterscreen GloSensor control cell line (AID 1347045; calls by dose curve)
In short: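 Luminescence was read before and 20 min after adding 50 uM SNP, which stimulates soluble guanylyl cyclase. The HEK293 cells expressing the GloSensor cGMP sensor had been preloaded with 2% reagent for 2 h and treated with compound.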

[10] = target: Atrial natriuretic peptide receptor 1 (Homo sapiens) (UniProt P16066); assay: Natriuretic polypeptide receptor (hNpr1) antagonism - Pilot screen (AID 1347049; calls by dose curve;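 note: agonist-evoked cGMP luminescence read 20 min after hNppA addition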)
In short: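 Readout is cGMP-driven firefly luciferase luminescence in HEK293 cells carrying hNpr1 and a PDE5-domain GloSensor, read before and 20 min after 0.1 nM hNppA stimulation. Cells had 2% substrate reagent for 2 h and test compound for 30 min.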

[11] = target: Atrial natriuretic peptide receptor 2 (Homo sapiens) (UniProt P20594); assay: Natriuretic polypeptide receptor (hNpr2) antagonism - Pilot subtype selectivity assay (AID 1347050; calls by dose curve)
In short: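 Pilot selectivity screen against hNpr2: HEK293 cGMP-sensor cells are treated with LOPAC1280 compounds, then with hNppC peptide at 1 nM final. The cGMP-driven luminescence change over 20 min at room temperature is the read-out.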

[12] = target: Parathyroid hormone/parathyroid hormone-related peptide receptor (Homo sapiens) (UniProt Q03431); assay: qHTS for PTHR1 Agonists: Optimization Screen against the NCGC LOPAC library (AID 1347079);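 note: GloSensor cAMP luminescence in HEK-293 GP2 cells expressing human PTHR1 with IBMX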
In short: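 Agonist readout: GloSensor cAMP luminescence, read after 15 min at room temperature. HEK-293-derived GP2 line carries PTHR1; compounds tested as a titration for 1 hr at 37C in presence of IBMX. M-PTH (1-15) served as control.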

[13] = qHTS of pediatric cancer cell lines to identify multiple opportunities for drug repurposing: Primary screen for TC32 cells (AID 1347089); note: nearly all actives have a fitted effect of over 60% in size; note: potency is the fitted concentration of half-maximal effect
In short: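 qHTS, TC32, 48 h drug treatment, CellTiter-Glo luminescence as a proxy for metabolically active cells; primary top concentration 46 µM (MIPE 11-pt, NPC 8-pt); confirmatory 11-pt.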

[14] = qHTS of pediatric cancer cell lines to identify multiple opportunities for drug repurposing: Primary screen for DAOY cells (AID 1347090); note: nearly all actives have a fitted effect of over 55% in size; note: potency is the fitted concentration of half-maximal effect
In short: (§2)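 Cell viability, CellTiter-Glo luminescence; 500-1,000 cells/well, 8- or 11-point titration, 48 h compound exposure at 37 degrees C, 5% CO2. Controls: DMSO neutral, bortezomib 2.3 µM final as positive.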

[15] = qHTS of pediatric cancer cell lines to identify multiple opportunities for drug repurposing: Primary screen for SJ-GBM2 cells (AID 1347091); note: potency is the fitted concentration of half-maximal effect
In short: as §2

[16] = qHTS of pediatric cancer cell lines to identify multiple opportunities for drug repurposing: Primary screen for A673 cells (AID 1347092); note: nearly all actives have a fitted effect of over 45% in size; note: potency is the fitted concentration of half-maximal effect
In short: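 Luminescence from CellTiter-Glo, taken after 15 min at room temperature, served as the proxy for metabolically active cells following 48 h treatment. Both potency and efficacy were taken from curves fitted to the titration data.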

[17] = qHTS of pediatric cancer cell lines to identify multiple opportunities for drug repurposing: Primary screen for SK-N-MC cells (AID 1347093); note: potency is the fitted concentration of half-maximal effect
In short: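 Metabolically active cells were quantified by ATP-dependent luminescence (CellTiter-Glo, 15 min at room temperature) following 48 h treatment. Cells had been plated at 500-1,000 per well and settled for 5 h beforehand.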

[18] = qHTS of pediatric cancer cell lines to identify multiple opportunities for drug repurposing: Primary screen for BT-37 cells (AID 1347094); note: potency is the fitted concentration of half-maximal effect
In short: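 ATP-based luminescence (CellTiter-Glo) quantifies viability after a 48-hour exposure. Compounds are dosed across 8 or 11 final concentrations; DMSO and 2.3 µM bortezomib serve as controls.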

[19] = NS1 protein of Zika virus - qHTS assay to identify small molecule inhibitors in human HEK 293 cells (AID 1347053); note: nearly all actives have a fitted effect of over 55% in size; note: potency is the fitted concentration of half-maximal effect
In short: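 Inhibition of NS1 expression was scored in HEK 293 cells given compound 1 h ahead of MR766 virus (MOI = 0.5). Following 24 h at 37 C, two anti-NS1 antibodies generated a TR-FRET signal, scaled between uninfected and infected controls.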

[20] = qHTS Screen of the MIPE 4.0 Collection Against Ewings Sarcoma (TC32) (AID 1259256); note: potency is the fitted concentration of half-maximal effect; nearly all actives have a fitted effect of over 45% in size
In short: as §1

Sequence of Parathyroid hormone/parathyroid hormone-related peptide receptor (Homo sapiens) (Q03431 whole entry, looked up): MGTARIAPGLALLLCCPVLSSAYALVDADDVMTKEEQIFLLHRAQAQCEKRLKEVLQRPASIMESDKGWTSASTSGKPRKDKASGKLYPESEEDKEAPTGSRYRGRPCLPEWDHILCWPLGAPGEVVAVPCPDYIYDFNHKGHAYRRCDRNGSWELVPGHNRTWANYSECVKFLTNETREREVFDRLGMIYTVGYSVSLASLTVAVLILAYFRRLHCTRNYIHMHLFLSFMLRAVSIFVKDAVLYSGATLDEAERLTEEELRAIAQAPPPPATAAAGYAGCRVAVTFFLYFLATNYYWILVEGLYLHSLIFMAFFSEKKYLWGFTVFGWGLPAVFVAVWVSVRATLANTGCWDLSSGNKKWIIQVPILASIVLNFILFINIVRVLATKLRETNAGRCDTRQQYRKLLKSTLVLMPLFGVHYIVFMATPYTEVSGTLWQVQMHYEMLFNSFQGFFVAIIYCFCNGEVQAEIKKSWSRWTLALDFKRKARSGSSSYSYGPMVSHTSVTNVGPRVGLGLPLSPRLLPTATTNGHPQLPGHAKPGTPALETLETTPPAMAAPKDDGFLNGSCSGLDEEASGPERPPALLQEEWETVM
Sequence of Atrial natriuretic peptide receptor 1 (Homo sapiens) (P16066 whole entry, looked up): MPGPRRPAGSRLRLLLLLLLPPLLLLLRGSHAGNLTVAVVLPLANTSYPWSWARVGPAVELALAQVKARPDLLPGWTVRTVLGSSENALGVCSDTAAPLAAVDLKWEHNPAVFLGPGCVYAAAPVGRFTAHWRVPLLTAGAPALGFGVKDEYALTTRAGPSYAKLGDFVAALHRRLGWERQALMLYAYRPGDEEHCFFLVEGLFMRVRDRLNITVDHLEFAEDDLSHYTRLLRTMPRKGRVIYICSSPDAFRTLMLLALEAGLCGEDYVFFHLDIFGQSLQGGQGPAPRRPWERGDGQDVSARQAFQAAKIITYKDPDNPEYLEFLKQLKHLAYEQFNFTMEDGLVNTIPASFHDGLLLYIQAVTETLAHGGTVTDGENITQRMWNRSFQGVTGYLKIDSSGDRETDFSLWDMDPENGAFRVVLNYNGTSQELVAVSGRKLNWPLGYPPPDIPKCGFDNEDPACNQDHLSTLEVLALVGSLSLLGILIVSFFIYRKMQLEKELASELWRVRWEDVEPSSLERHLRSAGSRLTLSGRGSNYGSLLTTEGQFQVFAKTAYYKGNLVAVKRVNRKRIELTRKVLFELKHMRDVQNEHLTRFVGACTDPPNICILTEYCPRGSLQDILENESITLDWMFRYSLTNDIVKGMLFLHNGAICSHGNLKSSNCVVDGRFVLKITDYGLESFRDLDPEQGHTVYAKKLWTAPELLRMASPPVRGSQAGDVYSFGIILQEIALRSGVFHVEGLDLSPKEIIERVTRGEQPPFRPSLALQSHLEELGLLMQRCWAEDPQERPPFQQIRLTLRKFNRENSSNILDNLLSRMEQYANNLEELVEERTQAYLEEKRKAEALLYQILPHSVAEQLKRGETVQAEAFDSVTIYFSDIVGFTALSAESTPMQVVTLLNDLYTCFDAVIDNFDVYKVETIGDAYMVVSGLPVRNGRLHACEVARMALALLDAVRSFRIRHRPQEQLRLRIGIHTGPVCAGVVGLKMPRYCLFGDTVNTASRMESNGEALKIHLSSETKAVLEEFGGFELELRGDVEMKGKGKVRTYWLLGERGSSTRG
Sequence of Atrial natriuretic peptide receptor 2 (Homo sapiens) (P20594 whole entry, looked up): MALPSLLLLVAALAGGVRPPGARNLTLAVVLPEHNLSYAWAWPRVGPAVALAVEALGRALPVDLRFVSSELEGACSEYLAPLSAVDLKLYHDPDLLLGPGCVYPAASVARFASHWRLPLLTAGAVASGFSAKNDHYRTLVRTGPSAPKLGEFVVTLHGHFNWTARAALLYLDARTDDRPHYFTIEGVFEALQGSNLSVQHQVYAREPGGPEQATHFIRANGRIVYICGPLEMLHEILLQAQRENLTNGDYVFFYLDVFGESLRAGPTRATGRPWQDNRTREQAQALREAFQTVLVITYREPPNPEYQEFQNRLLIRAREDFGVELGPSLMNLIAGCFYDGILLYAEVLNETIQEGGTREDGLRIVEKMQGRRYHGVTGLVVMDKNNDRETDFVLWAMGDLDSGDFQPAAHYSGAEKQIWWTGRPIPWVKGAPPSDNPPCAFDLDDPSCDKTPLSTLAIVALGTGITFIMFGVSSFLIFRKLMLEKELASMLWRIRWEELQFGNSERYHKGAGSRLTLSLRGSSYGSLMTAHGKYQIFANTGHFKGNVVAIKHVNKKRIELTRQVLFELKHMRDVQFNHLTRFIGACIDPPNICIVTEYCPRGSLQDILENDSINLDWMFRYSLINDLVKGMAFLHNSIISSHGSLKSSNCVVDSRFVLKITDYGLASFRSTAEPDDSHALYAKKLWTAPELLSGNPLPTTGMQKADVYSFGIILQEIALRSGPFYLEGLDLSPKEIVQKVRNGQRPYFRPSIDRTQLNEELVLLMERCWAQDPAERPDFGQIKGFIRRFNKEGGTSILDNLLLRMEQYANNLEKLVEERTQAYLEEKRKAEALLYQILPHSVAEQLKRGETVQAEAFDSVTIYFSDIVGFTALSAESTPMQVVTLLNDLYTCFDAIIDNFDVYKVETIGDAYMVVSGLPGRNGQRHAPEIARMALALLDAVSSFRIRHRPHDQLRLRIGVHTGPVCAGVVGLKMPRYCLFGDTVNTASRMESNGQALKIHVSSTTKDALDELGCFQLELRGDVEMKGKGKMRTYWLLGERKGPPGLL

Structure (SMILES)	viability (% of control) [1] [%]	Potency [2]	Potency [3]	Potency [4]	Potency [5]	Potency [6]	Potency [7]	Potency [8]	outcome [9]	outcome [10]	outcome [11]	outcome [12]	Potency [13]	Potency [14]	Potency [15]	Potency [16]	Potency [17]	Potency [18]	Potency [19]	Potency [20]
COc1ccc2cc([S+]([O-])Cc3ncc(C)c(OC)c3C)nc2c1	107	inactive	inactive	inactive	inactive	inactive	inactive	inactive	inactive	inactive	inactive	inactive	inactive	inactive	inactive	inactive	inactive	inactive	–	–
Cc1coc2c1C(=O)C(=O)c1c-2ccc2c(C)cccc12	93.8	inactive	inactive	inactive	11.8 µM (active)	inactive	inactive	inactive	–	–	–	–	inactive	inactive	–	inactive	inactive	–	inactive	–
COc1cc(N2CCC(C(N)=O)CC2)ccc1Nc1nc(N)c(Cl)c(Nc2ccccc2S(=O)(=O)C(C)C)n1	10.6	inactive	inactive	1.05 µM (active)	16.6 µM (active)	20.9 µM (active)	–	inactive	–	–	–	–	2.62 µM (active)	0.187 µM (active)	inactive	1.18 µM (active)	0.132 µM (active)	inactive	–	–
COc1cc(CCc2cc(NC(=O)c3ccc(N4C[C@@H](C)N[C@@H](C)C4)cc3)n[nH]2)cc(OC)c1	4.08	inactive	inactive	18.7 µM (active)	16.6 µM (active)	16.6 µM (active)	–	–	–	–	–	–	–	–	13.2 µM (active)	14.8 µM (active)	–	27.3 µM (active)	–	13.2 µM (active)
CC(C)NC[C@@H](C(=O)N1CCN(c2ncnc3c2[C@H](C)C[C@H]3O)CC1)c1ccc(Cl)cc1	1.88	inactive	inactive	4.69 µM (active)	11.8 µM (active)	1.66 µM (active)	–	inactive	–	–	–	–	–	5.9 µM (active)	3.32 µM (active)	11.8 µM (active)	0.132 µM (active)	–	–	–
C[C@H](NCc1ccc(OCc2cccc(F)c2)cc1)C(N)=O	4.81	inactive	inactive	14.8 µM (active)	14.8 µM (active)	8.33 µM (active)	–	–	–	–	–	–	18.6 µM (active)	–	–	5.9 µM (active)	–	19.3 µM (active)	23.5 µM (active)	14.8 µM (active)
